Data as given in PubChem BioAssay AID1159580 (chemical genetic matrix, 2015).
Among all 5,500 compounds or so, about 2,000 (36%) were called active. Inconclusive results (about 18%) are left out. Rule as the data show it: active = normalized growth mostly below about 0.91 (no sharp cut-off); inconclusive = no clear call, values can overlap the other calls; inactive = mostly above about 0.92. Some of the results follow.

Assay: chemical genetic growth profiling, strain panel (AID 1159580);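 also: tested at 20 µM; growth read once vehicle control cultures reached saturation at 30 °C; 1 = growth at the plate median or of vehicle wells; lower values mean less growth of the strain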
Settings: growth OD

Measured: normalized growth

Clc1ccc(CSC(Cn2ccnc2)c2ccc(Cl)cc2Cl)cc1 (stereo not given)
active: S. cerevisiae deletion strains, locus YJR075W, strain HOC1, active compounds read low 0.0603 | S. cerevisiae deletion strains, locus YKL009W, strain mrt4, active compounds read low 0.0877 | S. cerevisiae deletion strains, locus YKL068W, active compounds read low 0.0746 | S. cerevisiae deletion strains, locus YKL085W, strain MDH1 (second series), active compounds read low 0.0615 | S. cerevisiae deletion strains, locus YKL085W, strain MDH1, active compounds read low 0.0615 | S. cerevisiae deletion strains, locus YKL160W, strain elf1, active compounds read low 0.065 | S. cerevisiae deletion strains, locus YKL190W, strain CNB1, active compounds read low 0.0451 | S. cerevisiae deletion strains, locus YKR001C, strain vps1, active compounds read low 0.0681 | S. cerevisiae deletion strains, locus YKR026C, strain gcn3, active compounds read low 0.0654 | S. cerevisiae deletion strains, locus YKR091W, strain srl3, active compounds read low 0.0606 | S. cerevisiae deletion strains, locus YLL001W, strain dnm1, active compounds read low 0.0654 | S. cerevisiae deletion strains, locus YLL026W, active compounds read low 0.0574 | S. cerevisiae deletion strains, locus YLL041C, strain sdh2, active compounds read low 0.0577 | S. cerevisiae deletion strains, locus YLR027C, strain aat2, active compounds read low 0.0604 | S. cerevisiae deletion strains, locus YLR039C, strain RIC1, active compounds read low 0.079 | S. cerevisiae deletion strains, locus YLR058C, strain SHM2, active compounds read low 0.0452 | S. cerevisiae deletion strains, locus YLR102C, strain apc9, active compounds read low 0.0588 | S. cerevisiae deletion strains, locus YLR113W, strain HOG1, active compounds read low 0.116 | S. cerevisiae deletion strains, locus YLR221C, strain rsa3, active compounds read low 0.0604 | S. cerevisiae deletion strains, locus YLR258W, strain gsy2, active compounds read low 0.0614 | S. cerevisiae deletion strains, locus YLR262C, strain YPT6 (second series), active compounds read low 0.0789 | S. cerevisiae deletion strains, locus YLR262C, strain YPT6, active compounds read low 0.103 | S. cerevisiae deletion strains, locus YLR268W, strain sec22, active compounds read low 0.0568 | S. cerevisiae deletion strains, locus YLR320W, strain mms22, active compounds read low 0.0761 | S. cerevisiae deletion strains, locus YLR330W, strain CHS5, active compounds read low 0.0514 | S. cerevisiae deletion strains, locus YLR342W, strain FKS1 (second series), active compounds read low 0.0606 | S. cerevisiae deletion strains, locus YLR342W, strain FKS1, active compounds read low 0.0676 | S. cerevisiae deletion strains, locus YLR357W, strain rsc2, active compounds read low 0.12 | S. cerevisiae deletion strains, locus YLR370C, strain arc18, active compounds read low 0.0635 | S. cerevisiae deletion strains, locus YLR371W, strain rom2, active compounds read low 0.0606 | S. cerevisiae deletion strains, locus YLR384C, strain iki3, active compounds read low 0.0593 | S. cerevisiae deletion strains, locus YLR418C, strain cdc73, active compounds read low 0.0853 | S. cerevisiae deletion strains, locus YML016C, strain PPZ1, active compounds read low 0.0444 | S. cerevisiae deletion strains, locus YML032C, strain rad52, active compounds read low 0.0643 | S. cerevisiae deletion strains, locus YML120C, strain ndi1, active compounds read low 0.0571 | S. cerevisiae deletion strains, locus YML124C, strain tub3, active compounds read low 0.0572 | S. cerevisiae deletion strains, locus YMR058W, strain fet3, active compounds read low 0.0638 | S. cerevisiae deletion strains, locus YMR078C, strain ctf18, active compounds read low 0.0695 | S. cerevisiae deletion strains, locus YMR125W, strain sto1, active compounds read low 0.0785 | S. cerevisiae deletion strains, locus YMR129W, active compounds read low 0.0574 | S. cerevisiae deletion strains, locus YMR205C, strain PFK2, active compounds read low 0.0897 | S. cerevisiae deletion strains, locus YMR223W, strain ubp8, active compounds read low 0.0591 | S. cerevisiae deletion strains, locus YMR231W, strain pep5, active compounds read low 0.146 | S. cerevisiae deletion strains, locus YMR263W, strain SAP30, active compounds read low 0.0544 | S. cerevisiae deletion strains, locus YMR307W, strain GAS1, active compounds read low 0.12 | S. cerevisiae deletion strains, locus YNL067W, strain RPL9B, active compounds read low 0.0471 | S. cerevisiae deletion strains, locus YNL071W, strain lat1, active compounds read low 0.0619 | S. cerevisiae deletion strains, locus YNL128W, strain TEP1, active compounds read low 0.0608 | S. cerevisiae deletion strains, locus YNL183C, strain NPR1, active compounds read low 0.000263 | S. cerevisiae deletion strains, locus YNL209W, strain ssb2, active compounds read low 0.0676 | S. cerevisiae deletion strains, locus YNL233W, strain BNI4, active compounds read low 0.0515 | S. cerevisiae deletion strains, locus YNL248C, strain rpa49, active compounds read low 0.0789 | S. cerevisiae deletion strains, locus YNL250W, strain rad50, active compounds read low 0.0722 | S. cerevisiae deletion strains, locus YNL271C, strain bni1, active compounds read low 0.0682 | S. cerevisiae deletion strains, locus YNL298W, strain CLA4, active compounds read low 0.0628 | S. cerevisiae deletion strains, locus YNL307C, strain MCK1, active compounds read low 0.0686 | S. cerevisiae deletion strains, locus YNL322C, strain KRE1 (second series), active compounds read low 0.0666 | S. cerevisiae deletion strains, locus YNL322C, strain KRE1, active compounds read low 0.045 | S. cerevisiae deletion strains, locus YNR049C, strain mso1, active compounds read low 0.0586 | S. cerevisiae deletion strains, locus YNR052C, strain pop2, active compounds read low 0.0598 | S. cerevisiae deletion strains, locus YOL006C, strain TOP1, active compounds read low 0.0991 | S. cerevisiae deletion strains, locus YOL012C, strain htz1 0.137 | S. cerevisiae deletion strains, locus YOL147C, strain pex11, active compounds read low 0.0557 | S. cerevisiae deletion strains, locus YOR001W, strain rrp6, active compounds read low 0.0726 | S. cerevisiae deletion strains, locus YOR061W, strain CKA2, active compounds read low 0.0436 | S. cerevisiae deletion strains, locus YOR069W, strain VPS5, active compounds read low 0.0456 | S. cerevisiae deletion strains, locus YOR070C, strain gyp1, active compounds read low 0.0632 | S. cerevisiae deletion strains, locus YOR080W, strain dia2, active compounds read low 0.0638 | S. cerevisiae deletion strains, locus YOR083W, strain WHI5, active compounds read low 0.0689 | S. cerevisiae deletion strains, locus YOR106W, strain vam3, active compounds read low 0.0699 | S. cerevisiae deletion strains, locus YOR136W, strain idh2, active compounds read low 0.0693 | S. cerevisiae deletion strains, locus YOR144C, strain elg1, active compounds read low 0.0562 | S. cerevisiae deletion strains, locus YOR184W, strain ser1, active compounds read low 0.0618 | S. cerevisiae deletion strains, locus YOR231W, strain MKK1, active compounds read low 0.102 | S. cerevisiae deletion strains, locus YOR265W, strain rbl2, active compounds read low 0.0591 | S. cerevisiae deletion strains, locus YOR270C, strain vph1, active compounds read low 0.111 | S. cerevisiae deletion strains, locus YOR290C, strain snf2, active compounds read low 0.0745 | S. cerevisiae deletion strains, locus YOR316C, strain cot1, active compounds read low 0.0584 | S. cerevisiae deletion strains, locus YPL051W, strain arl3, active compounds read low 0.0666 | S. cerevisiae deletion strains, locus YPL078C, strain atp4, active compounds read low 0.0762 | S. cerevisiae deletion strains, locus YPL106C, strain sse1, active compounds read low 0.0973 | S. cerevisiae deletion strains, locus YPL240C, strain hsp82, active compounds read low 0.0582 | S. cerevisiae deletion strains, locus YPL241C, strain CIN2, active compounds read low 0.0455 | S. cerevisiae deletion strains, locus YPL256C, strain CLN2, active compounds read low 0.113 | S. cerevisiae deletion strains, locus YPR119W, strain clb2, active compounds read low 0.061 | S. cerevisiae deletion strains, locus YPR141C, strain kar3, active compounds read low 0.0736 | S. cerevisiae deletion strains, locus YPR163C, strain tif3, active compounds read low 0.067 | S. cerevisiae deletion strains, locus YPR167C, strain met16, active compounds read low 0.0596 | S. cerevisiae deletion strains, strain wtn01, active compounds read low 0.0571 | S. cerevisiae strains, strain wild type, active compounds read low 0.0459
